# Results taken from PubChem BioAssay AID720690 (Broad Institute, 2013).
# Measured potencies and affinities stand elsewhere. Activity calls are given as the source filed them.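 How the source made its calls: active means every repeat run showing a signal drop whose fitted half-maximal concentration is at most twice the top tested concentration; inconclusive means repeat runs disagree, or flat partial drop, or poor fit; inactive means the rest.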
# Assay: HEK293T cytotoxicity, dose response, cytotoxicity control for miR-122 modulator project, cell-based, activator set, cherry-pick (AID 720690);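 further: 0% = neutral control wells and -100% = MG132 cytotoxic control wells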
# Conditions: HEK293T viability, CellTiter-Glo luminescence, 48 h; series mostly up to 26 µM; activity change, negative = cytotoxicity: at the top concentration
row,Structure (SMILES),"activity change, negative = cytotoxicity"
1,C/C=C/c1ccc([C@@H]2[C@@H](CN(C(=O)COC)C(C)C)N(C(C)=O)[C@H]2CO)cc1,-16.8% (inactive)
2,COC(=O)C[C@H]1CC[C@@H]2[C@H](COc3ccc(NC(=O)c4cccs4)cc3C(=O)N2C)O1,-2.48% (inactive)
3,CCN(C[C@H]1[C@@H](c2ccccc2)[C@@H](CO)N1C(=O)COC)S(C)(=O)=O,-9.87% (inactive)
4,Clc1ccc(CSc2nnc(-c3ccncc3)o2)c(Cl)c1,-8.49% (inactive)
5,Cc1nn(C)cc1NC(=O)C[C@@H]1CC[C@@H]2[C@@H](COc3ccc(NC(=O)Nc4cccc(Cl)c4)cc3C(=O)N2C)O1,-5.53% (inactive)
6,CCC(=O)N1[C@H](CO)[C@H](c2ccccc2)[C@@H]1CN(CC)C(=O)c1ccccc1,-4.96% [at 23.5 µM] (inactive)
7,CNC(=O)C[C@H]1CC[C@@H]2[C@H](COc3ccc(NC(=O)c4cccc(OC)c4)cc3C(=O)N2C)O1,-2.16% [at 23.5 µM] (inactive)
8,C/C=C/c1ccc([C@@H]2[C@@H](CO)N(Cc3ccccn3)[C@H]2CNC(=O)CC)cc1,22.3% [at 23.5 µM] (inactive)
9,CN1C(=O)c2cc(NS(C)(=O)=O)ccc2OC[C@@H]2O[C@H](CC(=O)O)CC[C@H]21,-4.45% [at 23.5 µM] (inactive)
10,CCN(C[C@@H]1[C@@H](c2ccc(C3=CCCCC3)cc2)[C@@H](CO)N1CC1CC1)C(C)=O,-22.1% (inactive)
11,CN(C[C@H]1N[C@@H](CO)[C@H]1c1ccc(-c2ccccc2)cc1)C(=O)C1CCC1,-13.6% (inactive)
12,CCCC(=O)Nc1ccc2c(c1)C(=O)N(C)[C@@H]1CC[C@H](CC(=O)NCCOC)O[C@H]1CO2,-5.25% (inactive)
13,C[C@@H]1CN([C@H](C)CO)C(=O)c2cc(-c3cccc(C#N)c3)cnc2O[C@H]1CN(C)C(=O)C1CCC1,5.68% (inactive)
14,CNC(=O)C[C@H]1CC[C@@H]2[C@H](COc3ccc(NC(=O)C(C)C)cc3C(=O)N2C)O1,-17.7% [at 23.5 µM] (inactive)
15,CC1CCN(CCc2nc3cc(NC(=O)Nc4ccccc4)ccc3n2C)CC1,5.4% (inactive)
16,CC(C)C#Cc1ccc2c(c1)O[C@H](CN(C)C(=O)c1ccncc1)[C@@H](C)CN([C@@H](C)CO)S2(=O)=O,-2.31% (inactive)
17,CCNC(=O)C[C@@H]1CC[C@H]2[C@@H](COc3ccc(NC(=O)Nc4ccc(F)cc4)cc3C(=O)N2C)O1,-8.16% (inactive)
18,COCC(=O)Nc1ccc2c(c1)C(=O)N(C)[C@@H]1CC[C@@H](CC(=O)NCCCN(C)C)O[C@@H]1CO2,-23.2% (inactive)
19,CO[C@H]1CN(C)C(=O)c2ccc(NC(C)=O)cc2OC[C@@H](C)N(C(=O)CC2CC2)C[C@H]1C,-2.04% (inactive)
20,C/C=C/c1ccc([C@H]2[C@@H](CO)N(Cc3ccccn3)[C@H]2CNC(C)=O)cc1,-9.49% [at 23.5 µM] (inactive)
21,CC(C)Oc1ccc(C(CCN)C2CCCCC2)cc1 (stereo unspecified),-85.3% (inactive)
22,CNC(=O)C[C@@H]1CC[C@@H]2[C@@H](COc3ccc(NC(=O)Cc4cccs4)cc3C(=O)N2C)O1,11.6% (inactive)
23,NC(=O)c1cn(-c2ccccc2)nc1-c1cc2ccccc2oc1=O,-23.6% (inactive)
24,Cc1ccccc1-c1nc(CN2CCCC(C(=O)NCCCN3CCOCC3)C2)c(C)o1 (stereo unspecified),-1.79% (inactive)
25,Cc1ccccc1NCN1C(=O)C2C3C=CC(C3)C2C1=O (stereo unspecified),3.51% (inactive)
26,C[C@@H]1CN([C@@H](C)CO)C(=O)c2cc(NS(=O)(=O)c3ccc(F)cc3)ccc2O[C@@H]1CN(C)Cc1ccc(-c2ccccc2)cc1,-22.7% (inactive)
